D2 ag-1 = D2 dopamine receptor (human) agonism; HEK293 T-REx D2 cells, calcium flux agonist mode; activation, % at 2 µM; actives 0.53% (n = 340,000); AID 485358;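 active = activation over 3 SD above normal in the single-dose calcium agonist read, cut at about 30% in these data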; note: 0% is about no effect
Target sequence (P14416 whole entry, looked up): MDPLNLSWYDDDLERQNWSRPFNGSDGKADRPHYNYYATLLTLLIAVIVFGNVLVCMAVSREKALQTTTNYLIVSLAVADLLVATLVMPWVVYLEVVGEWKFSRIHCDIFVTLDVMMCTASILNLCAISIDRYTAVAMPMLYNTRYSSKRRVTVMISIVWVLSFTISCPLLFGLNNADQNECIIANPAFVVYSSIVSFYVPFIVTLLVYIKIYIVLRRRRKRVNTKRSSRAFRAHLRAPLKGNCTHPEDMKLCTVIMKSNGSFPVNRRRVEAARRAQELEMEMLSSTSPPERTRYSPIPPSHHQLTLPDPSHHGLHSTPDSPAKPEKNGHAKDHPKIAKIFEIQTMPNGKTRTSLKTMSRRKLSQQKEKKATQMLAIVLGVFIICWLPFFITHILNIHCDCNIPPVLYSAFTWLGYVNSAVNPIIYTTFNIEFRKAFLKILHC
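Tetracycline-induced HEK293 Trex cells with D2 receptor force-coupled to calcium signaling, plated overnight at 30 C and loaded with no-wash calcium dye. Calcium flux read kinetically for 180 s after compound addition; responses flag agonists.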
D2 antagonist = antagonists of human D2 dopamine receptor; P14416; HEK293 TREx D2 cells, calcium flux, dopamine EC80; inhibition, % at 10 µM; actives 2% (n = 340,000); in the data active = inhibition above about 30%; inactive = below that, where a call was filed; note: 0% is about no effect
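HEK293 T-REx D2 cells, tet-induced, calcium dye no-wash. Cpd pintool add, 180 s kinetic, then EC80 DA, 180 s kinetic. Ca flux read.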
D2 PAM-1 = positive allosteric modulators of human D2 dopamine receptor; potentiation, % (test concentration not listed); DiscoveRx D2 beta-arrestin cells, luminescence, 90 min; 100% = 57 uM dopamine signal; actives 0.23% (n = 360,000); AID 624464; P14416; in the data active = potentiation above about 50%
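D2 cells co-treated with compound plus 50 nM dopamine (EC20) for 90 min at 37 deg C to detect potentiation. Beta-arrestin recruitment was read as enzyme-fragment luminescence after 1 h at ambient temperature. Full response was set by 57 uM dopamine.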
D2 ag-2 = activates the human D2 dopamine receptor. P14416. activation, % (concentration not given with the values). AID 624465. actives 0.084% (n = 360,000). DiscoveRx PathHunter D2 beta-arrestin, luminescence, 90 min; 100% = 57 uM dopamine signal; in the data active = activation above about 40%
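DiscoveRx PathHunter D2 beta-arrestin cells (2,100/well) attached overnight, then compound-stimulated 90 min at 37 C in HBSS/10 mM HEPES/0.1% Tween-20 buffer; beta-galactosidase complementation read by luminescence after 1 h at ambient temperature. Dopamine 57 uM final (EC100) as control.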
D2 PAM-2 = D2 dopamine receptor (human) potentiation. HEK293 T-REx D2, calcium flux, EC20 dopamine potentiation. P14416. potentiation, % at 10 µM. actives 0.34% (n = 340,000);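 active = potentiation over 3 SD above the plate norm, cut at about 30% in these data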; note: 0% is about no effect
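Tetracycline-induced HEK293 T-REx cells force-coupled to calcium signalling expressed D2; compounds were pin-added after a 10 s baseline, read kinetically 180 s, then an EC20 dopamine challenge followed with a further 180 s calcium read.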
An asterisk follows results filed as active; ? = inconclusive; . = no result shown; ! = repeats disagree. Only some compounds are listed: those with a hit (about 2.4% of all), similar ones and a draw of the others.

SMILES | D2 ag-1 | D2 antagonist | D2 PAM-1 | D2 ag-2 | D2 PAM-2
Cc1ccc(NC(=O)CSc2cn(CC(=O)N3CCOCC3)c3ccccc23)cc1Cl | 0.5 | . | . | . | -0.9
COc1cc(C(=O)NCc2ccc3c(c2)CCN3C(=O)c2ccc(Cl)cc2)cc(OC)c1OC | 0.3 | . | . | . | 7.4
Cc1ccc(NC(=O)COC(=O)c2ccc(CN3CCCC3=O)cc2)c(Cl)c1 | 0.3 | 34.8* | 11.0 | 7.3 | -0.1
O=C(CSc1nnc(NC(=O)c2c(F)cccc2F)s1)NCC1CCCO1 (configuration not stated) | 0.9 | 73.8* | 8.8 | 0.9 | -12.7
COC(=O)CCC(=O)OC1(C)C(=O)C=C2C=C(C3CC3)N(CC(C)C)C=C2C1=O (configuration not stated) | 0.0 | 31.5* | . | . | -2.0
O=C(Nc1cccc(Cl)c1)c1ccc2c(c1)CCN2S(=O)(=O)c1ccccc1 | . | . | . | . | 2.0
O=C(N/N=C/c1cccc(Br)c1)c1ccc(Br)cc1 | -1.9 | 49.9* | -14.3 | -0.9 | -20.1
CC(C(=O)NCc1ccccc1F)n1ccc2cc(S(=O)(=O)N3CCCC3)ccc21 (configuration not stated) | 0.4 | . | . | . | -3.2
O=C(O)c1ccc([N+](=O)[O-])cc1 | . | . | -3.3 | -1.3 | .
COc1ccc(Cn2c(=O)[nH]c3cc(C(=O)NC4CCN(Cc5ccccc5)CC4)ccc32)cc1 | -0.3 | 75.5* | -23.5 | 2.4 | -24.1
COc1ccc(C2CC(=O)c3cc(-c4nc(-c5cccc([N+](=O)[O-])c5)cs4)c(=O)n(-c4cccc(C)c4)c3C2)cc1 (configuration not stated) | . | . | . | . | 4.5
CN(CCOc1ccc(Cl)cc1)CC(O)c1ccccc1 (configuration not stated) | -0.5 | -17.1 | -16.6 | -1.6 | 3.0
CC(C)c1nnc(NC(=O)CCC(=O)Nc2ccc(F)cc2)s1 | 0.0 | -13.0 | -23.1 | -7.5 | -8.4
O=C(Nc1cccnc1)C1COc2ccccc2O1 (configuration not stated) | 0.1 | 20.2 | -15.7 | -2.0 | 41.2*
Nc1ccccc1NC1=CC(=O)CC(c2ccco2)C1 (configuration not stated) | 0.6 | 30.9* | -1.7 | -1.2 | -2.9
CCOc1cc(/C=N/NC(=O)c2nnn(-c3nonc3N)c2C)ccc1OCc1ccc(F)cc1 | 0.7 | -6.7 | 0.6 | 7.8 | 8.8
CC(O)CNCCNCc1c(OCc2ccccc2)ccc2ccccc12 (configuration not stated) | -0.5 | -7.2 | -28.0 | -1.7 | 32.2*
CCOc1ccc2nc(N3CCCC(C(=O)Nc4cccc(Cl)c4C)C3)sc2c1 (configuration not stated) | -0.6 | . | . | . | -3.6
CCCCc1ccc(NC(=S)N2CCN(c3ccccn3)CC2)cc1 | 0.6 | -5.7 | -9.5 | 8.7 | 10.6
c1csc(CNc2ncnc3sccc23)c1 | . | . | -6.8 | -1.5 | .
O=C(CCc1nc2ccccc2c(=O)[nH]1)Nc1cc(Cl)ccc1N1CCCCC1 | 0.0 | 42.9* | -5.5 | -4.7 | -6.3
O=c1[nH]c(/C=C/c2cccc3ccccc23)nc2ccccc12 | -0.6 | 3.2 | -12.6 | -4.4 | -0.3
O=C(CN1CCN(c2ccccc2)CC1)Nc1cccc(C(F)(F)F)c1 | 2.1 | 21.2 | -21.2 | -0.5 | -31.3
CC(=O)NC(C)CCc1ccccc1 (configuration not stated) | 0.5 | -11.3 | -3.3 | 0.3 | 8.3
CC(O)CNc1nc2c(c(=O)n(Cc3ccc(Br)cc3)c(=O)n2C)n1C (configuration not stated) | -0.7 | 4.2 | 52.5* | 5.9 | 9.7
SMILES | D2 ag-1 | D2 antagonist | D2 PAM-1 | D2 ag-2 | D2 PAM-2
COc1ccc(OC)c(NC(=O)C(CCSC)NS(=O)(=O)c2cccs2)c1 (configuration not stated) | -0.3 | 32.4* | -5.3 | 1.1 | -1.7
CCN1CCCC1CNC(=O)c1ccc(Sc2ccccc2Cl)c([N+](=O)[O-])c1 (configuration not stated) | 0.3 | 72.2* | -8.6 | -1.0 | -18.1
Cc1cccc(NC(=O)CNC(=O)CN2C(=O)NC3(CCCc4ccccc43)C2=O)c1C (configuration not stated) | 0.6 | 11.9 | -3.0 | -2.4 | 6.6
O=[N+]([O-])c1nn(-c2ccc3c(c2)OCCO3)n(O)c1=NCCC1=CCCCC1 | 1.2 | 5.9 | 147.0* | ? | 2.6
S=C(Nc1cccc(Cl)c1)N1CCN(c2ccccn2)CC1 | 1.7 | -15.5 | -0.7 | -5.3 | -11.1
CN(C)CCCNS(=O)(=O)c1cc(Cl)ccc1Cl | -0.5 | 38.2* | -9.6 | -2.3 | -2.5
Cc1ccc(-c2nc3ncccn3c2Nc2ccc3c(c2)OCO3)o1 | -0.2 | -3.6 | 63.1* | 11.2 | 12.0
Cn1c(CSCc2ccccc2Cl)nnc1SCC(=O)Nc1nccs1 | 0.3 | 59.7* | -1.6 | 0.6 | 10.8
CC(=O)Nc1ccc(NC(=O)CCc2nc3cccnc3n2Cc2cccs2)cc1 | -1.0 | . | . | . | .
COC(=O)COc1ccc2oc(-c3ccc(OC)cc3)cc(=O)c2c1 | 0.5 | . | . | . | -10.2
Cn1c(=O)cc(OCC(=O)NCCCN2CCN(c3cccc(Cl)c3)CC2)c2ccccc21 | 69.3* | 77.2* | -10.6 | 7.6 | -24.0
COc1ccc(-n2nc3ccc(NC(=O)c4c(OC)cccc4OC)cc3n2)cc1 | -0.3 | . | . | . | 8.7
Cn1c(=O)c(=O)n(C)c2cc([N+](=O)[O-])c([N+](=O)[O-])cc21 | 1.6 | 14.4 | 54.0* | ? | 6.7
COc1ccc(-c2cc(C(=O)Nc3ccn(Cc4ccc(C)cc4)n3)no2)cc1OC | . | . | . | . | 1.1
Cc1ccc(-c2noc(-c3nnn(CC(=O)Nc4cc(C)cc(C)c4)c3N)n2)cc1 | -0.4 | . | . | . | 6.3
CCC(C)(C)NC(=O)CN(Cc1ccc2c(c1)OCO2)C(=O)CCC(=O)Nc1cc(C)ccn1 | 0.3 | 42.2* | -8.4 | -4.7 | 12.6
Cc1cccc(CS(=O)(=O)Cc2ccc(C(=O)NCc3cccnc3)o2)c1 | 2.4 | 33.4* | -0.8 | 0.3 | .
Cc1cccc(C)c1NCc1n[nH]c(=S)n1-c1ccccc1 | -2.0 | 51.3* | -2.9 | 3.8 | 7.7
CCc1cc2c(=O)oc(-c3ccc(Br)cc3)nc2s1 | -1.4 | 32.8* | -6.3 | -3.4 | 10.5
CC(=O)NC1CCCC(NC(C)=O)C1 (configuration not stated) | . | . | -4.2 | 1.4 | .
Cc1ccc(C)c(NC(=O)C2CCCN2S(=O)(=O)c2ccc3c(c2)CCCC(=O)N3)c1 (configuration not stated) | -0.3 | . | . | . | -7.6
O=C(NCc1ccccc1CN1CCCC1)c1ccc(Cl)c(S(=O)(=O)N2CCCC2)c1 | -0.2 | 32.9* | -32.1 | -1.9 | -26.1
CCOC(=O)c1[nH]ncc1CN1CCCC(C(=O)c2ccc(OC)c(OC)c2)C1 (configuration not stated) | . | . | -9.5 | 0.6 | .
CCC(=O)NC1=C(Cl)C(=O)C(NC(=O)CC)=C(Cl)C1=O | 1.9 | -8.2 | -59.8 | 41.9* | 1.0
Cc1oc2c(CN3CCC(C)CC3)c(O)ccc2c(=O)c1-c1ccccc1 | -0.6 | 44.5* | -10.7 | -3.8 | -4.0
CCOC(=O)N1CCC(=NNC(=O)Cn2ccc(C(F)(F)F)n2)CC1 | -0.5 | -22.1 | -1.9 | -0.4 | 32.9*
Cc1cc(/C=N/n2cnnc2)c(C)n1-c1ccc(C(=O)O)cc1 | -1.3 | 2.9 | -2.6 | -1.2 | 5.7

Screening results (PubChem)
